Source: PubChem BioAssay (NCI)
This is part of a sample that, as a whole, favours compounds with a hit. Of some 79,000 tested, about 15% had one in any assay. Activity calls are given as the source filed them. Cut-off read from the data, not from the text of the source: active = growth inhibition above about 70%; inactive = the rest. Where a SMILES comes first, the peptide text is derived from it.

Assays:
[1] = NCI Yeast Anticancer Drug Screen. Data for the rad50 strain (AID 155);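 note: 0% = growth of vehicle-only cultures of the same strain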; conditions: S. cerevisiae rad50 strain growth inhibition; at 50.0 µM; stronger effect = higher value
In short: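 Compounds were tested on a yeast strain with an engineered DNA damage repair alteration; the reported value is growth inhibition normalised to vehicle treatment.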

[2] = NCI Yeast Anticancer Drug Screen. Data for the mec2-1 strain (AID 157); conditions: S. cerevisiae mec2-1 strain, at 50.0 µM, stronger effect = higher value
In short: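 Strain: mec2-1 (DNA repair/cell cycle alteration). Compound exposure, then growth measured; inhibition expressed relative to vehicle.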

[3] = NCI Yeast Anticancer Drug Screen. Data for the sgs1 mgt1 strain (AID 161);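 note: 0% = growth of cultures given vehicle only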; conditions: S. cerevisiae sgs1 mgt1 strain, at 50.0 µM, stronger effect = higher value
In short: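 Mutant yeast exposed to compound; growth scored against vehicle-only wells.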

[4] = NCI Yeast Anticancer Drug Screen. Data for the cln2 rad14 strain (AID 165);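 note: 0% = growth equal to vehicle treated cultures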; conditions: S. cerevisiae cln2 rad14 strain, at 50.0 µM, stronger effect = higher value
In short: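 Compounds are applied to the cln2 rad14 yeast strain, and growth is then compared with that of vehicle-treated cultures to give inhibition.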

[5] = NCI Yeast Anticancer Drug Screen. Data for the bub3 strain (AID 167); conditions: S. cerevisiae bub3 mutant strain, at 50.0 µM, stronger effect = higher value
In short: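 Growth of a checkpoint-deficient yeast mutant is measured after compound exposure. Values represent inhibition relative to vehicle.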

[6] = NCI Yeast Anticancer Drug Screen. Data for the mlh1 rad18 strain (AID 175); conditions: S. cerevisiae mlh1 rad18 strain growth inhibition; at 50.0 µM; stronger effect = higher value
In short: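 Read-out is yeast growth inhibition, calculated against vehicle-only controls. The compound was applied to a strain engineered with DNA damage repair alterations.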

Measured: growth inhibition

CSc1ncc2c(C#N)c3ccccn3c(=O)c2n1
inactive: [1] 6.65% | [2] -7% | [3] 11.2% | [4] -1.5% | [5] 14.4% | [6] -17.5%

COc1ccc(/C(C)=N/N=C(\C)c2ccc(OC)cc2)cc1
inactive: [1] 7.45% | [2] -28.1% | [3] 32.3% | [4] 12.3% | [5] 17.1% | [6] 13.6%

O=C(NC1CCCCC1)C(c1ccccc1)c1ccccc1
inactive: [1] 8.85% | [2] -3.3% | [3] 0.4% | [4] -18.7% | [5] 1.85% | [6] -10.9%

COCCOC(=O)CCC(C)=O
inactive: [1] 20.8% | [2] 15.1% | [3] 6.45% | [4] 7.8% | [5] -4.95% | [6] 10.7%

O=C(NCCCl)Nc1ccc2c(c1)CCC2
inactive: [1] 1.55% | [2] 3.3% | [3] 1.55% | [4] -10.8% | [5] 10.8% | [6] 6.7%

COc1ccc(N2C(=O)CC(c3c[nH]c4ccccc34)C2=O)cc1 (stereo unspecified)
inactive: [1] -29.2% | [2] -37.1% | [3] 1.05% | [4] 6.9% | [5] 13.8% | [6] -22.2%

CCOC(OCC)C(O)c1ccccc1 (stereo unspecified)
inactive: [1] -17.2% | [2] -17% | [3] -11.9% | [4] -15% | [5] -12.6% | [6] -11%

CCOc1ccc(N=Cc2cc(Br)ccc2O)cc1
inactive: [1] 2.55% | [2] 0.6% | [3] 1.5% | [4] -0.5% | [5] 1.15% | [6] -13.4%

CS/C(=C\c1ccc2cc(C)ccc2[n+]1C)N1CCOCC1
inactive: [1] 7.25% | [2] -3.85% | [3] -16% | [4] -2.05% | [5] -45.6% | [6] -56.5%

Cc1cc(NCCN(C)C)nc(Nc2ccc(Cl)cc2)n1
inactive: [1] 50.8% | [2] 19.4% | [3] 31.6% | [4] -13.9% | [5] 10.9% | [6] 54.8%

NC(=S)N1CCCC1
inactive: [1] -2.2% | [2] -22.1% | [3] 3.05% | [4] 7% | [5] 17.6% | [6] 19.3%

O=C1CCCC(CCc2ccccc2)O1 (stereo unspecified)
inactive: [1] 5.45% | [2] -4.05% | [3] 1.3% | [4] -8% | [5] -37.1% | [6] -7.9%

O=C1c2cccc3cccc(c23)C(=O)N1CCO
inactive: [1] 50.6% | [2] 22.2% | [3] 39.9% | [4] 17.9% | [5] 16.2% | [6] 33.2%

COc1ccc(C)c2c1CCCC2
inactive: [1] -8.6% | [2] 9.75% | [3] -5.05% | [4] -60.2% | [5] -6.8% | [6] -14.5%

Cc1ccc([B-]23OCC[N+]2(CNC(=O)c2ccccc2O)CCO3)cc1 (stereo unspecified)
inactive: [1] 25.6% | [2] -4.4% | [3] 4.1% | [4] 3.6% | [5] 4.05% | [6] 12.8%

O=C1c2ccccc2C2(Br)C(=O)c3ccccc3C12Br (stereo unspecified)
active: [1] 98.6% | [2] 99% | [3] 98.8% | [4] 98.5% | [5] 98.5% | [6] 98.9%

CCc1ccc(S(N)(=O)=O)cc1
inactive: [1] 11.1% | [2] -4.1% | [3] -16.3% | [4] -24.6% | [5] -7% | [6] -168%

O=C(NCCCN1CCCCCC1)C(c1ccccc1)C1CCCCC1 (stereo unspecified)
inactive: [1] 25.3% | [2] -16.4% | [3] 49.4% | [4] 13.9% | [5] 14.6% | [6] 36.1%

CCCC(CCO)(CCO)c1ccccc1
inactive: [1] 16.6% | [2] -30.4% | [3] -9.65% | [4] 10.9% | [5] 8.1% | [6] -5.7%

C=CCC(OC(C)=O)c1cccc(OC)c1OC (stereo unspecified)
inactive: [1] 3.7% | [2] 7.2% | [3] -9.45% | [4] -48.7% | [5] -3.25% | [6] -5.3%

CCOC(=O)N1N=C(c2ccccc2)OC2(N3CCOCC3)CCC(C(C)(C)C)CC12 (stereo unspecified)
inactive: [1] 12.8% | [2] 5.1% | [3] 4.6% | [4] 5% | [5] -3% | [6] -2.4%

CC(C)CC(NC(=O)C(CCC(=O)O)NC(=O)CNC(=O)CNC(=O)C(CO)NC(=O)C(CC(C)C)NC(=O)C(NC(=O)C(CO)NC(=O)C(C)NC(=O)C(CCCNC(=N)N)NC(=O)C(C)NC(=O)CN)C(C)C)C(=O)NC(CC(=O)O)C(=O)NC(CCCNC(=N)N)C(=O)NC(Cc1c[nH]c2ccccc12)C(=O)NC(Cc1ccc(O)cc1)C(N)=O (stereo unspecified) (H-GARASVLSGGELDRWY-NH2; configuration not given here)
inactive: [1] 21.4% | [2] -7.15% | [3] 3.25% | [4] 8.4% | [5] -5.85% | [6] 11.7%

C=CCOCC(COC(=O)CCCCCCCCCCCCCCCCC)OCC=C (stereo unspecified)
inactive: [1] -8.85% | [2] -2.85% | [3] -0.25% | [4] 18.9% | [5] -16.8% | [6] 6.5%

O=C(O)C1(c2ccccc2)CC1
inactive: [1] 8.5% | [2] -7% | [3] 13.1% | [4] 2.45% | [5] 15.9% | [6] 7.85%

c1ccc2n[nH]nc2c1
inactive: [1] 19.1% | [2] -10.9% | [3] 7.3% | [4] 2.2% | [5] -4.8% | [6] 16.9%

O=CNC(CSC(=O)c1ccccc1)C(=O)O (stereo unspecified)
inactive: [1] -0.35% | [2] -3.75% | [3] -7.2% | [4] -15.2% | [5] -11.7% | [6] -12.7%

O=C(COC(=O)c1ccccc1Br)c1ccc(-c2ccccc2)cc1
inactive: [1] 33.6% | [2] 20.8% | [3] 31.6% | [4] 31.4% | [5] 0.7% | [6] 23.2%

O=S(=O)(CCl)Nc1ccncc1
inactive: [1] -16.6% | [2] -9.6% | [3] -25.6% | [4] -77.2% | [5] 3.1% | [6] -16.8%

Cc1cccc2c(C(=O)O)c3cccc(C)c3nc12
inactive: [1] 2.9% | [2] -0.15% | [3] 8.35% | [4] 18.6% | [5] 5.3% | [6] -3.95%

CCOC(=O)c1c(-c2ccc(OC)cc2)c(C#N)c(=S)n(C2OC(CO)C(O)C(O)C2O)c1C (stereo unspecified)
inactive: [1] 17.7% | [2] -9.5% | [3] 3.05% | [4] 6.3% | [5] 22.4% | [6] 10.1%

Cc1nc2sccc2c(=O)n1C
inactive: [1] -4.5% | [2] -3.6% | [3] -0.9% | [4] -4.1% | [5] 0.2% | [6] -4.35%

NC(=O)c1cn[nH]c1N
inactive: [1] 4.05% | [2] 6.2% | [3] 14.2% | [4] -29.6% | [5] -3.4% | [6] 0.55%

CCCNc1nc(N)[nH]c(=O)c1NC=O
inactive: [1] 2.45% | [2] -9.25% | [3] -6.7% | [4] -12.3% | [5] -15% | [6] -0.85%

C[N+]1=C(/C=C/Nc2ccc(Cl)cc2)C(C)(C)c2ccccc21
inactive: [1] -2.35% | [2] 6.2% | [3] -10.4% | [4] -2.55% | [5] -1.8% | [6] 9.5%

NC(=O)C12C3C4C1C1C2C3C41C(N)=O (stereo unspecified)
inactive: [1] 29.1% | [2] 12.4% | [3] -1.7% | [4] 16.5% | [5] -5.8% | [6] 20.6%

Cc1ccc([N+](=O)[O-])cc1NC(=O)N(C)Cc1ccc(Cl)cc1
inactive: [1] 5.5% | [2] 24.2% | [3] -12.2% | [4] -5.35% | [5] -5.4% | [6] -8.9%

CC1(C)OCC(C(OC(=O)c2ccc([N+](=O)[O-])cc2)C(OC(=O)c2ccc([N+](=O)[O-])cc2)C2COC(C)(C)O2)O1 (stereo unspecified)
inactive: [1] 24.6% | [2] 4.25% | [3] -5.3% | [4] 41.2% | [5] 2.9% | [6] 20.4%

O=C(Nc1ccc(Cl)cc1Cl)C(=O)C(C(=O)c1ccncc1)C1OC(=O)c2ccccc21 (stereo unspecified)
inactive: [1] -1% | [2] -38.3% | [3] -29.2% | [4] 23.4% | [5] 7.95% | [6] -0.4%

COC(=O)C(C(=O)C(=O)Nc1ccccc1C(C)=O)c1nc2ccc(Cl)cc2[nH]c1=O (stereo unspecified)
inactive: [1] -31.9% | [2] -16.2% | [3] -12.3% | [4] -4.45% | [5] -19.3% | [6] -14.4%

Cc1cc(/C=N/N2CCN(/N=C/c3cc(C)n(-c4ccccc4)c3C)CC2)c(C)n1-c1ccccc1
inactive: [1] 2.5% | [2] -9.15% | [3] -2.7% | [4] -27.9% | [5] -2.95% | [6] -13.6%

COc1ccc(C(=O)/C=C/c2ccc(OCCSCCCCCCCCCCSCCOc3ccc(/C=C/C(=O)c4ccc(OC)c(OC)c4)cc3)cc2)cc1OC
inactive: [1] -44.4% | [2] -26.1% | [3] -28.2% | [4] -6.35% | [5] -29.6% | [6] -53.6%
